BCR signal inh = qHTS Assay to Find Inhibitors of Chronic Active B-Cell Receptor Signaling. ABC-DLBCL IkBa-CBG/CBR reporter, luminescence ratio, 4 h. Potency, µM (highest dose often 46.1 µM), inactives show at the top dose activity change, negative = inhibition, most hits filed as inhibitors. hit rate 0.05% among 340,000. AID 493014, 2011; active = well fitted inhibition curve with a large enough effect in the signal ratio, with a control signal flat, not every such curve was filed as active; inconclusive = small, poorly fitted or top-dose-only effect, or effect the other way, or a change in a side signal; the % refers to the signal ratio;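 note: potency is the fitted concentration of half-maximal effect; plate controls were basal doxycycline-induced cells for no effect and cells given 10 µM MG132 for full effect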
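Concentration-response series (up to 46 uM) were applied to TMD8 dual-reporter cells for 4 h at 37C with doxycycline. Green/red ratio, after filter-overlap correction, defined %Activity; red signal alone was normalised to basal cells and zero luminescence.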
D1 potentiator = Potentiators of Human D1 Dopamine Receptor: qHTS; D(1A) dopamine receptor (Homo sapiens), P21728; HEK293 TREx D1 cells, calcium flux, dopamine EC20 potentiation; potentiation, % at 10 µM; hit rate 0.036% among 360,000; AID 504651, 2011; in the data active = potentiation above about 30%; note: 0% is about no effect
Target sequence (P21728 whole entry, looked up): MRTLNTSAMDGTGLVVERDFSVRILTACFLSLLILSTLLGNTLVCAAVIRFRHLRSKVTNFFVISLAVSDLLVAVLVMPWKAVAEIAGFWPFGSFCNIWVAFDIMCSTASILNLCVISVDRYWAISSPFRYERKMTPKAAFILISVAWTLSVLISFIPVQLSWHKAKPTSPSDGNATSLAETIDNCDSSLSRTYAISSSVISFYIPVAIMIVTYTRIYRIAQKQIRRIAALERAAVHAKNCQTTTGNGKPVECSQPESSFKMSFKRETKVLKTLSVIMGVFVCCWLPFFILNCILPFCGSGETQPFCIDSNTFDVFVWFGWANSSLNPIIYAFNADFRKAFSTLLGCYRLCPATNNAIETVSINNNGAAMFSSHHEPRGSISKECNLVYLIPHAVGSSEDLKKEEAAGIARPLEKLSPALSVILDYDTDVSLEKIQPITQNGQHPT
D1 antag = Antagonist of Human D 1 Dopamine Receptor: qHTS; D(1A) dopamine receptor (Homo sapiens), P21728; HEK293 TREx D1 cells, calcium flux, dopamine EC80; active compounds read low; activity change, negative = inhibition, % at 10 µM; hit rate 3.2% among 360,000; in the data active = activity change below about -30%; note: % is set by controls: 0 for no effect and ±100 for the full control effect
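Kinetic fluorescence of a calcium dye serves as the read-out. D1-expressing Hek293 Trex cells, induced overnight at 30 C, are exposed to compound for 180 s before an EC80 dopamine addition, then read 180 s further.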
D1 ag = Allosteric Agonists of the Human D1 Dopamine Receptor: qHTS | hit rate 1% among 360,000 | D(1A) dopamine receptor (Homo sapiens), P21728 | activation, % at 2 µM | HEK293 T-REx D1 cells, calcium flux, agonist mode; in the data active = activation above about 30%; note: 0% is about no effect
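Inducible HEK293 T-REx D1 cells, force-coupled to calcium signalling, were plated at 4000 cells/well with tetracycline and held overnight at 30 C. After no-wash calcium dye loading, compound-evoked calcium rise over 180 s flagged agonists.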
DRD3 agonist = qHTS of D3 Dopamine Receptor Agonist: qHTS; max activation, %; hit rate 0.58% among 410,000; AID 652048, 2013; D3R DiscoveRx beta-arrestin cells, luminescence, 90 min; in the data active = max activation above about 30%; note: 0% is about no effect
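Agonist mode: compounds and dopamine controls were applied to plated cells for 90 min at 37 degrees C after an overnight attachment at 1500 cells/well. Luminescent read-out followed 30 - 60 minutes at room temperature with DiscoveRx detection reagent.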
D3 antag = qHTS of D3 Dopamine Receptor Antagonist: qHTS; D(3) dopamine receptor (Homo sapiens), P35462; D3R cells, DiscoveRx beta-arrestin luminescence, antagonist mode; active compounds read low; max response, negative = inhibition, %; hit rate 2.5% among 360,000; in the data active = max response below about -50%; inconclusive = no clear call, values can overlap the other calls; note: % is set by controls: 0 for no effect and ±100 for the full control effect
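Cells plated overnight at 1500 cells/well, then exposed to library compounds with dopamine controls for 90 minutes at 37 degrees C. DiscoveRx reagent added for 30–60 minutes at room temperature; luminescence read, quantitative HTS format.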
Starred values were filed as active, the others as inactive; ? = inconclusive; nt = no result given; ! = not confirmed by another sample. An excerpt weighted towards active compounds, which were near 6% of everything screened.

SMILES	BCR signal inh	D1 potentiator	D1 antag	D1 ag	DRD3 agonist	D3 antag
Cc1ccc(C(C)C)c(OC(C)C(=O)NCC2(N(C)C)CCCCC2)c1 (centres undefined)	nt	2	14	16	-11	nt
Cc1cc(C)cc(NC(=O)C2CCN(S(=O)(=O)c3ccc4c(c3)oc(=O)n4C)CC2)c1	nt	-1	-34*	-1	-9	nt
COc1ccc(Nc2nc(-c3ccc(C)cc3)nc3ccccc23)c(OC)c1	-3%	1	15	-1	1	nt
CC(C)C[C@H](NC(=O)[C@H](Cc1ccccc1)NC(=O)c1cnccn1)B(O)O	nt	nt	nt	nt	7	nt
Cc1ccc(NC(=O)C2CCCN2S(=O)(=O)c2ccc3c(c2)C(C)(C)C(=O)N3C)cc1 (centres undefined)	nt	-3	-12	0	7	nt
O=C(CSc1nnc2n(C3CCCC3)c(=O)c3ccccc3n12)N1CCCCCC1	?	0	8	4	34*	15
c1ccc(CN2CCN(C3=Nc4cccc5cccc3c45)CC2)cc1	?	1	7	3	-8	-6
COc1cnc(-c2ccccn2)nc1Sc1cccc(Cl)c1	-6%	3	30	2	-5	-71*
Cc1ccc(N(CC(=O)N2CCOCC2)S(=O)(=O)c2ccccc2)cc1	2%	-10	-6	1	2	5
CNS(=O)(=O)c1ccc(Oc2ccc(S(=O)(=O)NC)cc2)cc1	0%	-6	-44*	8	-8	-3
CCOC(=O)c1ccc2c(c1)N(CC(=O)N(C)c1ccccc1)C(=O)c1ccccc1S2	nt	0	12	3	2	nt
Clc1cccc(OCCN2CCOCC2)c1	?	3	18	2	4	-66*
CC1C(=O)N2CCCc3cc(S(=O)(=O)N4CCN(c5ccc(F)cc5)CC4)cc1c32 (centres undefined)	9%	12	-46*	3	-8	-18
CCOc1cc(C)c(S(=O)(=O)NC2CCCCC2)cc1C	2%	-5	-33*	18	-16	-12
Cc1ccc(CNC(=O)c2cc(=O)c3ccccc3o2)cc1	?	nt	-35*	16	17	10
COc1ccc2cc3cc(C(=O)N4CCN(c5cccc(C(F)(F)F)c5)CC4)sc3nc2c1	nt	-1	-13	1	-4	nt
O=C(Nc1ccc(F)cc1)Nc1ccc2c(c1)CCC2	-20%	-7	-17	2	-4	9
O=C(OCC1CCCO1)c1ccc2c(c1)N(Cc1c(F)cccc1Cl)C(=O)c1ccccc1S2(=O)=O (centres undefined)	nt	-6	14	2	8	nt
O=C(Cc1cccnc1)N[C@@H]1CC[C@H](CCn2cc(Cc3ccccc3)nn2)O[C@@H]1CO	nt	nt	nt	nt	5	11
COc1ccccc1N1CCN(Cc2ccc(O)c3ncccc23)CC1	?	-8	-1	8	-87	-105*
O=C(Nc1cc(S(=O)(=O)Nc2ccc(Cl)cc2)ccc1O)c1ccc(S(=O)(=O)N2CCCCCC2)cc1	-15%	2	0	4	-17	-50*
CCCCOCCOC(=O)C1OC1(C)c1ccccc1 (centres undefined)	nt	nt	nt	nt	3	-1
COc1ccc(-c2nc(CCNC(=O)Cc3ccc(F)cc3)cs2)cc1	nt	-3	18	1	-17	nt
Cc1ccc(OCCN2CCN(C)CC2)c([N+](=O)[O-])c1	1%	0	-38*	4	7	-53*
COc1ccc(-n2nnnc2C(c2cccs2)N2CCN(C/C=C/c3ccccc3)CC2)cc1 (centres undefined)	nt	nt	nt	nt	-23	-60*
SMILES	BCR signal inh	D1 potentiator	D1 antag	D1 ag	DRD3 agonist	D3 antag
COCCN1C[C@@H](CO)O[C@@H](n2cnc3c(NCCCO)ncnc32)C1	nt	nt	nt	nt	11	21
O=C1C(Cl)=C(Nc2ccc3cn[nH]c3c2)C(=O)c2ccccc21	?	-9	-74*	10	-11	-120*
CCOC(=O)N1CCC(Nc2c(-c3ccccc3)c(=O)c2=O)CC1	4%	-9	4	9	-2	20
CC(C)c1ccc(NC(c2nnc(-c3ccccc3)o2)c2ccc(F)cc2Cl)cc1 (centres undefined)	nt	-5	0	1	8	nt
COc1cc(OC)c(NC(=O)c2c(N3CCCC3=O)c3cc(C)ccc3n2C)cc1Cl	nt	-4	-88*	-2	9	nt
Cn1c(=O)oc2cc(S(=O)(=O)N3CCCC(C(=O)N4CCN(c5cccc(Cl)c5)CC4)C3)ccc21 (centres undefined)	nt	-3	-32*	6	11	nt
O=C1C(Cl)=C(N2CCC(C(=O)O)CC2)C(=O)c2ccccc21	?	-2	8	4	-7	-53*
Cc1c(C(=O)NCCc2ccccc2)cccc1-n1cnc2cccnc21	nt	-3	-32*	-1	7	nt
Cc1onc(-c2ccccc2Cl)c1C(=O)NCc1ccccn1	2%	1	2	3	2	-58*
COc1ccccc1CNCC(=O)Nc1ccc(N2CCOCC2)cc1	8%	4	2	3	-4	-6
O=C(NCC1CCCN1S(=O)(=O)c1cccs1)c1cccc(Cl)c1 (centres undefined)	-9%	-4	-32*	4	3	-24
CCCCN(C/C=C/c1ccccc1OC)Cc1ccccc1	5%	2	-4	10	-15	?
CCOc1ccccc1CNC(=O)C1=C(C)C(=O)OC12CCN(C(C)=O)CC2	nt	-2	2	0	2	nt
C/C(=N\Nc1cc(N2CCCCC2)nc(C)n1)c1ccc(Br)cc1	?	-2	-4	4	67*	23
CC1CC(N(C(=O)c2ccc(Cl)cc2)c2ccccc2)c2ccccc2N1C(=O)c1ccco1 (centres undefined)	?	-6	-46*	2	-6	?
CCOC(=O)C(NC(=O)NCc1ccccc1)(OCC)C(F)(F)F (centres undefined)	3%	3	-22	0	-2	0
CCN(CC)C(=O)[C@H]1CC(CC(=O)NCCC2=CCCCC2)C(=O)N2CCc3c([nH]c4ccc(OC)cc34)[C@]12C (some centres undefined)	-12%	nt	nt	nt	41*	0
